# KCNQ2 block: KCNQ2 (rat) channel inhibition. O88943. B-score at 10 µM. hit rate 1.1% among 310,000. CHO-K1 KCNQ2, FluxOR thallium flux, 20 min; stronger effect = lower value;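 active means fluorescence ratio B-score at most minus 3 library SDs, with starting brightness B-score within 2 library SDs, cut at about -5.5 in these data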
# KCNQ2 enhance: KCNQ2 (rat) channel potentiation; O88943; CHO-K1 KCNQ2, FluxOR thallium flux fluorescence; stronger effect = higher value; B-score at 10 µM; hit rate 0.54% among 310,000;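 active means fluorescence ratio B-score at least 3 SD of library B-scores, with initial fluorescence B-score within 3 of them, cut at about 5.3 in these data; same plate scores as AID 2156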;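 further: B-score of peak minus minimum over baseline fluorescence ratio after K+ and Tl+ stimulus; positive B-score means potentiation of KCNQ2 with more thallium influx and brighter signal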
# KCNQ2 block conf: confirmation of rat KCNQ2 potassium channel inhibitors | shares compounds with KCNQ2 block | AID 493025 | KCNQ2-expressing cells, thallium flux, inhibition; stronger effect = lower value | hit rate 57% among 1,000 | activity change, negative = inhibition, % at 10 µM;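 further: 0% = vehicle wells and values are ratio percent relative to vehicle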
# KCNQ1 spec: selectivity of KCNQ2 inhibitors against human KCNQ1. shares compounds with KCNQ2 block. KCNQ1-expressing cells, FluxOR thallium flux fluorescence; stronger effect = lower value. activity change, negative = inhibition, % at 10 µM. hit rate 15% among 1,000. AID 493026;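 active means activity change at least 3 SD of negative controls below their mean in both duplicate wells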;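 further: CHO cells stably transfected with KCNQ1 and depolarized by potassium stimulus; peak minus minimum fluorescence over baseline after thallium addition; 0% = vehicle negative control and -100% = blank without thallium stimulus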
# Target sequence (P51787 whole entry, looked up): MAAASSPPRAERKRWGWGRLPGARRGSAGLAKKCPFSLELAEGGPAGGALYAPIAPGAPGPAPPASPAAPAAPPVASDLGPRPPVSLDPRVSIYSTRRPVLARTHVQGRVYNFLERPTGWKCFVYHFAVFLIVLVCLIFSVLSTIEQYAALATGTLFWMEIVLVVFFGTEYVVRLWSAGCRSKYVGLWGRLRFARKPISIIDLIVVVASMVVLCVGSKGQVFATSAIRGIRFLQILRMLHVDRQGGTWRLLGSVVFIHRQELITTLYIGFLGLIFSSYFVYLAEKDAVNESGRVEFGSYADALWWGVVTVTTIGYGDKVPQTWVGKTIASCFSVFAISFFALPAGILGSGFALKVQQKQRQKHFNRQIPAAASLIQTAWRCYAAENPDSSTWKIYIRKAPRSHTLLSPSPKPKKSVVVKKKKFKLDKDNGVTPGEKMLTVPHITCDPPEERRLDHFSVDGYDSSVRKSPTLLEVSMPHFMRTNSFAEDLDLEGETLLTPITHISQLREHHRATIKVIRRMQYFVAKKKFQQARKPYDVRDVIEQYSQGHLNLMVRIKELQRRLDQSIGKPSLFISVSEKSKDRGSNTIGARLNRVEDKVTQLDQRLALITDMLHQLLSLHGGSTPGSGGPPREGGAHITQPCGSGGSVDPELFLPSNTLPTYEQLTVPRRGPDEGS
# CHO parental ctr: activity in parental CHO cells lacking KCNQ2. activity change, % at 10 µM. thallium flux counter-screen; stronger effect = lower value. hit rate 14% among 1,000. shares compounds with KCNQ2 block. AID 493029;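 further: 0% = vehicle negative controls with stimulus buffer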
# KCNQ2 inh confirm: rat KCNQ2 inhibition confirmed by electrophysiology. hit rate 49% among 550. KCNQ2-expressing cells, automated patch clamp current. shares compounds with KCNQ2 block. calls only at 10 µM. AID 588531
# Starred values were filed as active, the others as inactive; i = inactive; nt = no result shown; + = active, no number. Rows were chosen to be rich in hits. Some 1.6% of all compounds tested hit in one or more screens of this group. Unless noted, how the calls were made is not given here.
SMILES,KCNQ2 block,KCNQ2 enhance,KCNQ2 block conf,KCNQ1 spec,CHO parental ctr,others
Nc1nnc(SCC(=O)Nc2cccc3ccccc23)s1,i,nt,nt,nt,nt,
Cc1cccc(/C(N)=N/OC(=O)N2c3ccccc3Sc3ccccc32)c1,-6.8*,-6.8,i,i,i,
CC1=NN(C(=O)c2ccc(Cn3nc(C)c([N+](=O)[O-])c3C)cc2)C(O)(C(F)(F)F)C1 (centres undefined),i,2.4,nt,nt,nt,
COc1cccc(/C=C(/C(=O)OCC(=O)NC2CCCCCCC2)c2ccccc2)c1,-8.5*,-8.5,-16%*,i,i,KCNQ2 inh confirm=i
CCOc1ccccc1CNC(=O)C1CCCN(c2nnc(C)c3c(C)n(-c4ccccc4)nc23)C1 (centres undefined),i,nt,nt,nt,nt,
COc1ccc(CC(=O)OCC(=O)N(C)C2CCS(=O)(=O)C2)cc1OC (centres undefined),i,nt,nt,nt,nt,
CN(C)S(=O)(=O)c1cccc(NC(=O)c2cccc(S(=O)(=O)N3CCCCC3)c2)c1,i,0.05,nt,nt,nt,
COc1ccc(CC(=O)Nc2ccc(-c3ccc4nnc(C)n4n3)cc2)cc1OC,i,0.35,nt,nt,nt,
COc1cccc(C2C3=C(CC(C)(C)CC3=O)Nc3n[nH]c(C)c32)c1 (centres undefined),i,nt,nt,nt,nt,
CCOc1ccccc1N1CCN(C(=O)c2cccs2)CC1,i,0.56,nt,nt,nt,
Cc1cc(C)c(C#N)c(N2CCN(c3ccccc3)CC2)n1,i,nt,nt,nt,nt,
O=C(OCCN=C1NS(=O)(=O)c2ccccc21)c1ccco1,i,nt,nt,nt,nt,
COC(=O)CCC(=O)Nc1ccc(S(=O)(=O)Nc2nc(C)cc(C)n2)cc1,i,nt,nt,nt,nt,
COc1ccc(C(=O)CC(Nc2ccc([N+](=O)[O-])cc2)c2ccc(OC)cc2)cc1 (centres undefined),-11*,-11,-26%*,i,i,KCNQ2 inh confirm=i
O=C(C1=C[C@H](c2coc3ccccc3c2=O)C[C@H](OCCCCO)O1)N1CCN(Cc2ccc3c(c2)OCO3)CC1,i,0.44,nt,nt,nt,
CC(C)C[C@H](NC(=O)[C@@H]1Cc2ccccc2CN1)C(=O)Nc1ccc(C(C)C)cc1,i,nt,nt,nt,nt,
Cc1noc(C(F)(F)F)c1C(=O)NNC(=O)c1ccccc1,i,nt,nt,nt,nt,
CC(C)(C)c1cc(C(=O)NCc2cc(F)cc3c2OCOC3)n(Cc2ccccc2)n1,i,nt,nt,nt,nt,
O=C1NC(Cc2ccccc2)C(=O)N1Cc1cc([N+](=O)[O-])cc2c1OCOC2 (centres undefined),i,nt,nt,nt,nt,
COc1ccc(C(=O)NCC(c2ccco2)N2CCc3ccccc32)c(OC)c1 (centres undefined),-8*,-8,-31%*,i,i,KCNQ2 inh confirm=+
COC(=O)c1c(C)nn(-c2ccc(F)c(Cl)c2)c1-c1cc(C)on1,i,nt,nt,nt,nt,
O=C(O)Cc1ccc(O)c(O)c1,i,nt,nt,nt,nt,
Cc1ccc(S(=O)(=O)/N=C(/NC(=S)Nc2ccccc2)c2ccccc2)cc1,i,nt,nt,nt,nt,
Cc1ccc(S(=O)(=O)NC2c3cccc4cccc(c34)C2Sc2nncn2C)cc1 (centres undefined),i,1.5,nt,nt,nt,
CC(C)CN(C)Cc1c(C(=O)N2CCc3ccccc3C2)nc2ccc(Cl)cn12,-8.7*,-8.7,-32%*,-38%*,-25%*,KCNQ2 inh confirm=+
SMILES,KCNQ2 block,KCNQ2 enhance,KCNQ2 block conf,KCNQ1 spec,CHO parental ctr,others
Cc1ccc(Cl)cc1NC(=O)N[C@@H](CC(C)C)C(=O)O,i,1.4,nt,nt,nt,
O=C(Nc1nccs1)c1ccc2ccccc2c1,i,1.3,nt,nt,nt,
COc1ccc(CN(C)C(=O)C(Cc2ccccc2)NC(=O)c2ccccc2)c(OC)c1 (centres undefined),-6.7*,-6.7,-33%*,i,i,KCNQ2 inh confirm=+
Cc1cccc(-c2cc3nc(-c4ccccc4)cc(N4CCC5(CC4)OCCO5)n3n2)c1,-8.1*,-8.1,-30%*,i,i,KCNQ2 inh confirm=i
COc1ccc(CCNCC(O)Cn2c3ccccc3c3ccccc32)cc1OC (centres undefined),-7*,-7,-24%*,i,i,KCNQ2 inh confirm=i
COc1ccccc1CNC(=O)C(CC(C)C)NC(=O)C1CCC(C)CC1 (centres undefined),-8.2*,-8.2,-28%*,i,i,KCNQ2 inh confirm=+
CNC(=O)c1ccc(-c2sc3nc(N4CCOCC4)c4c(c3c2N)CCCC4)o1,-9.5*,-9.5,-22%*,i,i,KCNQ2 inh confirm=i
O=C(Cc1coc2ccc3ccccc3c12)NCc1ccccc1,i,0.14,nt,nt,nt,
CCOc1cc(CNc2cccc3ccccc23)cc(Br)c1OCC(=O)NC(C)(C)C,-6.8*,-6.8,i,i,i,
CN1CCN(NC(=O)COc2cccc(C(F)(F)F)c2)CC1,i,nt,nt,nt,nt,
COc1ccc(C)cc1NC(=O)C1CCN(C(=O)c2ccc(C(C)(C)C)cc2)CC1,i,nt,nt,nt,nt,
O=C(CCNS(=O)(=O)c1cccc2nonc12)NC1CCCCC1,i,0.78,nt,nt,nt,
C=C(C(=O)O)C1CCC2(C)CCCC(C)(O)C2C1 (centres undefined),i,nt,nt,nt,nt,
C=CCn1c(SCC(N)=O)nnc1-c1cccc(Br)c1,i,0.43,nt,nt,nt,
CC(C)Oc1ccc(S(=O)(=O)N2CCOCC2)cc1NC(=O)Cc1cccs1,i,0.18,nt,nt,nt,
CC1CN(CC(O)COc2ccc(C#N)cc2)CCN1CC(O)COc1ccc(C#N)cc1 (centres undefined),i,nt,nt,nt,nt,
COc1ccc(Br)cc1C(=O)Nc1ccccc1-c1ccccc1,-9.3*,-9.3,-15%*,i,i,KCNQ2 inh confirm=i
CC(NC(=O)Cc1ccc([N+](=O)[O-])cc1)c1ccc2c(c1)OCO2 (centres undefined),i,nt,nt,nt,nt,
COc1ccc(N2C(=NC(=O)C3CC3)SC3CS(=O)(=O)CC32)cc1Cl (centres undefined),i,0.21,nt,nt,nt,
CC(Sc1ccc(Cl)cc1)C(=O)NNC(=O)c1ccccc1O (centres undefined),i,0.02,nt,nt,nt,
c1ccc(N2CC3CCc4ccccc4C3=N2)cc1 (centres undefined),i,nt,nt,nt,nt,
Cc1ccc(S(=O)(=O)Nc2ccc(C(=O)N3CCN(c4ccccc4O)CC3)cc2)cc1[N+](=O)[O-],i,0.12,nt,nt,nt,
CC1=NN(C(=O)c2ccccc2)C(O)(c2ccc(Br)cc2)C1 (centres undefined),i,1.1,nt,nt,nt,
C/C=C/c1ccc(OCC(=O)NCc2ccccc2OC)c(OC)c1,-6.7*,-6.7,i,i,i,
CCN(CC(=O)Nc1cccc(OC)c1)c1ncnc2sc(C)c(C)c12,i,nt,nt,nt,nt,
SMILES,KCNQ2 block,KCNQ2 enhance,KCNQ2 block conf,KCNQ1 spec,CHO parental ctr,others
Cc1occc1C(=O)NC(C)c1ccc2c(c1)OCO2 (centres undefined),i,nt,nt,nt,nt,
COc1ccc2cc(CN(CC3CCCO3)C(=S)NCc3ccco3)c(=O)[nH]c2c1 (centres undefined),i,0.22,nt,nt,nt,
Cc1ccc(CN2CCN(/N=C/c3ccc(C)s3)CC2)c(C)c1,-7.9*,-7.9,i,i,i,
O=C(/C=C/Nc1ccc(Nc2ccccc2)cc1)c1cccs1,-7.3*,-7.3,i,i,i,
O=C(N/N=C\c1ccc(Cl)cc1)C1=NOC2COC3(CCN(c4ccc([N+](=O)[O-])cc4)CC3)OCC12 (centres undefined),i,0.94,nt,nt,nt,
Cc1ccccc1C(=O)Oc1cccc(Nc2ncnc3ccccc23)c1,-9.6*,-9.6,i,i,i,
O=C(Nc1nnc(S(=O)(=O)N2CCCCC2)s1)c1cccc(Br)c1,i,nt,nt,nt,nt,
COc1cccc2[nH]c3c(N4CCN(Cc5ccc6c(c5)OCO6)CC4)ncnc3c12,i,1.1,nt,nt,nt,
COc1ccc(/C=C/C(=O)N(Cc2ccccc2)c2ccccn2)cc1OC,-7.7*,-7.7,-18%*,i,i,KCNQ2 inh confirm=+
CCN(CC(=O)Nc1c(F)cccc1F)C(=O)CNC(=O)c1cccc(C)c1,i,0.07,nt,nt,nt,
Clc1ccc(CSc2cc3c(nn2)-c2ccccc2CC3)cc1,-10*,-10,-38%*,-41%*,-28%*,KCNQ2 inh confirm=i

# From PubChem
